The text below walks through data of PubChem BioAssay AID651640 (Broad Institute, 2012).

Screen size: about 350,000 compounds; about 6,000 (1.7%) were called active. Not shown: some 5% with an inconclusive outcome. Only a selection was taken, and actives are over-represented in it overall. Unmarked numbers belong to inactive results. Cut-off read from the data, not from the text of the source: active = CPE inhibition above about 20% (passing the limit was not always enough); inconclusive = no clear call, values can overlap the other calls; tested in BHK-21 cells.

The test in a line: protection of cells from dengue 2 killing – plate reader, single concentration, primary screen (AID 651640).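 Note: 0% = median of neutral control wells and 100% = median of positive control wells.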 Particulars: DENV2-infected cells, cytopathic effect rescue, at 9.99 µM, active compounds read high. On the technique in general: Protection from cytopathic effect is a common read-out in antiviral testing.
On to `CCCCCCSc1ccc(-c2nc3ccc(Cl)cn3c2NCc2ccccc2)cc1`, for which the CPE inhibition is 3.27%. The result for `CO[C@@H]1CN(C)C(=O)c2cc(NC(=O)c3cc(C)on3)ccc2OC[C@@H](C)N(C(C)=O)C[C@@H]1C` reads 5.53%; that for `COc1ccc2c3c([nH]c2c1)[C@@H](CO)N(Cc1cc(F)ccc1F)CC31CN(C(=O)C2CCC2)C1`, -7.65%; that for `CC(Oc1ccccc1)C(=O)Nc1c2c(nn1-c1ccccc1)CS(=O)C2` (stereo unspecified), 2.29%.

Take `CC(C)NC(=O)Nc1ccc2c(c1)C(=O)N([C@H](C)CO)C[C@@H](C)[C@@H](CN(C)S(=O)(=O)c1cccs1)OCCCC[C@@H](C)O2`: the CPE inhibition is -0.241%. The result for `Nc1c(C(=O)c2cccs2)sc2nsc(SCCN3CCCCC3)c12` reads 29.4% (active); that for `C[C@@H]1CN([C@H](C)CO)C(=O)c2cccc(NC(=O)c3cnccn3)c2O[C@@H]1CN(C)Cc1ccncc1`, 5.84%; that for `CC(C)CC#Cc1ccc([C@H]2[C@H]3CN(C(=O)CN4CCOCC4)CC(=O)N3[C@H]2CO)cc1`, -1.35%. For `CC(C)CC#Cc1ccc([C@H]2[C@H]3CN(C(=O)c4cnccn4)CC(=O)N3[C@H]2CO)cc1` the value was 6.05%. The result for `Cc1noc(C)c1NC(=O)N(C)C[C@H]1OCCCC[C@@H](C)Oc2ccc(NC(=O)NC(C)C)cc2C(=O)N([C@@H](C)CO)C[C@H]1C` reads 18%. Take `COc1ccccc1CCNC(=O)CN1C(=O)NC2(CCCC2)C1=O`: the CPE inhibition was -7.14%. The result for `Cc1ccccc1C1=NC(C(F)(F)F)(C(F)(F)F)c2c(n(-c3ccc(F)cc3)c(=O)[nH]c2=O)N1` reads 22.3% (active); that for `COCC(=O)Nc1ccc2c(c1)OC[C@@H](C)N(C(=O)c1ccncc1)C[C@@H](C)[C@@H](OC)CN(C)C2=O`, 13.2%; that for `CC(C)NC(=O)N[C@H]1CC[C@H](CC(=O)NC2Cc3ccccc3C2)O[C@H]1CO`, -2.08%.

Regarding `O=C(N[C@H]1CC[C@@H](CCNS(=O)(=O)c2ccc(Cl)cc2)O[C@H]1CO)c1cccc(F)c1`, the CPE inhibition was -5.79%. In the case of `C=CCOc1c(CNn2cn[nH]c2=S)cccc1OC`, the CPE inhibition was -7.79%.
